High-throughput results: PubChem, The Scripps Research Institute Molecular Screening Center
LYPLA2 inh = counter-screen for PME1 inhibitors: inhibitors of human LYPLA2. O95372. inhibition, % at 5.9 µM. AID 2177. 320,000 compounds, 0.38% hits. recombinant LYPLA2, FP-Rh probe fluorescence polarization;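 active = inhibition above the screen-wide mean plus 3 SD, limit set per campaign, cut at about 26% in these data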;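 note: 0% = LYPLA2 with DMSO and 100% = wells lacking LYPLA2 enzyme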
Target sequence (O95372 whole entry, looked up): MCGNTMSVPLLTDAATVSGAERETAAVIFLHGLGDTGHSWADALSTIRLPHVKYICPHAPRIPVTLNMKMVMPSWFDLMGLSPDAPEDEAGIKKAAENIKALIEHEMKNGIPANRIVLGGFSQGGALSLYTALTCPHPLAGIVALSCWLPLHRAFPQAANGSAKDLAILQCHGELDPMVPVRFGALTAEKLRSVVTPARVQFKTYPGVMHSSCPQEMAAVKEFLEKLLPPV
PME-1 primary = PME-1 (human) inhibition; Q9Y570; 320,000 compounds, 0.53% hits; recombinant PME-1, FP-Rh probe fluorescence polarization; inhibition, % at 5.9 µM;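 active = inhibition above the campaign mean of all compounds plus 3 SD, cut at about 26% in these data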;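 note: competitive labeling of PME-1 active site by serine hydrolase directed probe; 0% = PME-1 with DMSO and 100% = wells lacking PME-1 enzyme; inhibitors block probe labeling so polarization falls and inhibition rises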
Target sequence (Q9Y570 whole entry, looked up): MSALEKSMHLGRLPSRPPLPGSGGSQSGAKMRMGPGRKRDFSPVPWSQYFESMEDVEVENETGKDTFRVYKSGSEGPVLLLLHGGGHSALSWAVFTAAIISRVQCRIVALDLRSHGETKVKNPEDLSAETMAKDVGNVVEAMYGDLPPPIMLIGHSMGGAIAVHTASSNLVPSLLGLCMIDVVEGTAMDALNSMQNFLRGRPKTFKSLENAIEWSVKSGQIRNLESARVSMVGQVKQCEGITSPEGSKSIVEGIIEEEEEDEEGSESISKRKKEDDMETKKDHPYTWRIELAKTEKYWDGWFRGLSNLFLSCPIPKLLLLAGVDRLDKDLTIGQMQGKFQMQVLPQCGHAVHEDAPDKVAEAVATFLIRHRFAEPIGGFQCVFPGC
GSTO1 inh = counter-screen for RBBP9 inhibitors: inhibitors of human GSTO1. 300,000 compounds, 1.1% hits. AID 1974. recombinant GSTO1, activity-based probe fluorescence polarization. inhibition, % at 5.96 µM. P78417;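 active = inhibition above the campaign mean inhibition plus 3 SD, cut at about 35% in these data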;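 note: 0% = GSTO1-1 with DMSO and 100% = wells lacking GSTO1-1 enzyme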
Fam108B inh = blocks mouse Fam108B hydrolase in RBBP9 counter-screen; recombinant Fam108B, FP-Rh probe fluorescence polarization; inhibition, % at 9.51 µM; 300,000 compounds, 0.33% hits; AID 1947;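 active = inhibition above the screen mean inhibition plus 3 SD, computed separately per campaign, cut at about 18% in these data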;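 note: inhibitors lower polarization as less probe binds the enzyme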
LYPLA1 inh = blocks human lysophospholipase 1, a PME1 counter-screen; O75608; recombinant LYPLA1, FP-Rh probe fluorescence polarization; inhibition, % at 5.9 µM; 320,000 compounds, 0.16% hits;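 active = inhibition above the mean of all tested compounds plus 3 SD, set per campaign, cut at about 14% in these data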;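 note: inhibitors block serine hydrolase probe labeling of LYPLA1 so polarization falls; 0% = enzyme with DMSO and 100% = wells lacking LYPLA1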
PAD4 FP inh = inhibitors of human PAD4 | 330,000 compounds, 0.41% hits | Q9UM07 | recombinant PAD4, RCA probe fluorescence polarization | inhibition, % at 6.36 µM;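 active = percent inhibition above a cutoff equal to the mean of all tested compounds plus 3 SD, cut at about 15% in these data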;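 note: 0% = PAD4 with RCA probe and DMSO and 100% = probe without PAD4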
PAD4 confirm = PAD4 (human) inhibition, confirmed; inhibition, % at 6.36 µM; 1,200 compounds, 28% hits; recombinant PAD4, RCA probe fluorescence polarization; AID 488796; shares compounds with PAD4 FP inh;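 active = mean inhibition across replicates above the hit cutoff set by the earlier primary screen, cut at about 15% in these data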;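 note: inhibitors block active-site labeling by the probe so polarization falls; 0% = PAD4 with probe and DMSO and 100% = probe without PAD4 enzyme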
The depositor's hits bear a star; nt = not tested or not shown. Sampled rows, rich in hits. Any-hit rate of the full collection: about 1.8%.

SMILES | LYPLA2 inh | PME-1 primary | GSTO1 inh | Fam108B inh | LYPLA1 inh | PAD4 FP inh | PAD4 confirm
O=C(/C=C/c1ccccc1)C1=C(O)C(=O)N(CCO)C1c1ccccc1[N+](=O)[O-] (stereo not given) | 9.1 | 2.8 | 7.1 | 1.6 | -0.8 | 23.6* | -1.1
Cn1c(=NC(=O)CCS(=O)(=O)c2ccccc2)sc2cc(F)ccc21 | 7.7 | 5.6 | 3.3 | 3.6 | 3.5 | 5.8 | nt
CN1C(=O)NC(c2ccccc2[N+](=O)[O-])C2=C1CC(C)(C)CC2=O (stereo not given) | -3.1 | -4.5 | 31.4 | -6.5 | -2.5 | -14.3 | nt
COc1cccc(CNC(=O)CCS(=O)(=O)c2ccc3c(c2)NC(=O)CO3)c1 | -12.0 | 6.8 | 2.3 | -3.1 | -4.9 | 0.2 | nt
CCOC(=O)C1CCN(CC(=O)N2CCc3ccccc32)CC1 | -1.1 | 2.0 | -0.9 | 2.0 | 2.9 | 37.9* | 2.0
CCOC(=O)c1cnc2oc3ccccc3n2c1=O | -6.2 | -4.8 | -0.2 | 8.6 | -2.3 | -7.3 | nt
COc1ccccc1NC(=O)N1CCN(C(=O)c2ccco2)CC1 | -3.4 | -4.8 | 8.7 | -0.1 | -2.9 | 1.9 | nt
CCC(=O)N(Cc1cc(=O)[nH]c2ccccc12)c1cccc(C)c1 | 12.3 | 10.2 | -3.8 | -5.7 | 1.9 | 45.5* | 33.0*
O=S(=O)(Nc1ccc(Cl)cn1)c1ccc(Cl)cc1 | 1.9 | 4.6 | -1.6 | 0.2 | -1.7 | -2.8 | nt
c1ccc(CSc2nc3ccccc3[nH]2)cc1 | -7.0 | -15.2 | 5.8 | -6.8 | -1.0 | -7.4 | nt
O=C(CSc1ccccn1)Nc1nonc1[N+](=O)[O-] | -0.5 | -7.6 | -2.5 | 1.4 | -1.2 | 18.6* | 6.7
CC(C)c1cccc(C(C)C)c1NC(=O)CN1C(=O)NC2(CCCCCCC2)C1=O | -3.2 | 4.1 | nt | nt | -1.7 | 18.1* | 7.7
CSc1ccccc1NC(=O)Cn1c([N+](=O)[O-])cnc1C | 5.5 | -2.5 | -3.6 | -6.2 | 1.8 | -3.5 | nt
COc1cccc(C(C(=O)NC(C)(C)C)N(CCC(C)C)C(=O)CCC(=O)Nc2cc(C)on2)c1OC (stereo not given) | 0.2 | -3.1 | -2.5 | 5.3 | -1.5 | -1.0 | nt
CC1=NN(c2ccccc2)C(=O)/C1=C\c1ccc(Br)s1 | -0.2 | 3.9 | 16.2 | 7.7 | -4.3 | 16.4* | -1.9
CCc1ccc(-c2csc3ncn(CC(=O)N4CCOCC4)c(=O)c23)cc1 | 0.1 | 1.5 | -1.8 | -1.6 | 0.7 | 2.7 | nt
COC(=O)c1ccc(N2C(=O)CC(N3CCC(O)(c4ccc(Br)cc4)CC3)C2=O)cc1 (stereo not given) | 9.0 | -1.1 | -2.2 | 1.2 | -0.8 | -2.2 | nt
COCCCNc1nc2ccccc2nc1NS(=O)(=O)c1cccs1 | -3.9 | 2.4 | -3.5 | -2.1 | -0.8 | 16.0* | -10.6
CC1=NN(c2ccc(C)cc2C)C(=O)C1C(c1cccc(O)c1)C1C(=O)N(c2ccc(C)cc2C)N=C1C (stereo not given) | 0.4 | -9.0 | 55.0* | 1.7 | 0.5 | 39.8* | -1.4
COc1ccc(OC)c(S(=O)(=O)N2CCC(C(=O)Nc3cc(C)ccc3C)CC2)c1 | 8.9 | 3.9 | 0.6 | 0.5 | -0.1 | -5.1 | nt
COc1ccc(C(=O)Oc2ccc3oc(=O)sc3c2)cc1 | 14.9 | -2.2 | 30.6 | -0.1 | -1.6 | 48.2* | 11.8
NC(=S)NNc1cccc2cccnc12 | 1.4 | 11.1 | 62.2* | 7.1 | 2.0 | 29.4* | 5.0
O=C(CN1CCOCC1)Nc1nc2ccc(Br)cc2s1 | -6.2 | 0.8 | 1.4 | -1.8 | -0.3 | 17.3* | 9.3
c1ccc2c(c1)CC1(CCCCC1)n1nnnc1-2 | 3.4 | 0.0 | -2.7 | -1.4 | 3.4 | 1.6 | nt
Cc1ccc(C=Nc2ccccc2C(N)=O)o1 | -3.0 | 3.9 | -2.5 | 1.5 | -3.3 | -4.3 | nt
SMILES | LYPLA2 inh | PME-1 primary | GSTO1 inh | Fam108B inh | LYPLA1 inh | PAD4 FP inh | PAD4 confirm
CCCn1c(SCC(=O)N(C)CC(=O)Nc2ccc(Cl)cc2)n[nH]c1=O | 7.7 | -5.2 | nt | nt | 2.1 | 3.5 | nt
Cc1ccc(-n2sc3ccccc3c2=O)cc1 | 4.4 | -5.9 | -5.7 | 4.4 | 0.3 | 53.4* | 30.2*
Nc1cccc2nsnc12 | -6.4 | -1.9 | 23.8 | -0.2 | -0.3 | -10.9 | nt
COc1ccc(N2C(=O)CSC23C(=O)Nc2ccccc23)cc1OC (stereo not given) | 0.2 | 3.6 | -3.0 | -2.5 | -0.9 | 6.7 | nt
CC(=O)Nc1ccc(S(=O)(=O)NCc2ccc3c(c2)cc(C)n3C)cc1 | 3.3 | 5.9 | 1.1 | 4.3 | 13.2 | 16.3* | 7.4
COc1ccc(CNc2ccc(N3CCOCC3)cc2)cc1 | 5.8 | 0.8 | -3.2 | -4.1 | -0.8 | -4.8 | nt
Cc1sc2ncnc(Sc3nnnn3-c3ccccc3)c2c1C | 0.7 | -5.7 | -6.1 | -3.0 | 1.4 | 27.9* | 16.6*
COc1ccc(C(N)c2nccc3cc(OC)c(OC)cc23)cc1OC (stereo not given) | 4.0 | 7.0 | 39.3* | 4.2 | 0.3 | 21.6* | -1.1
Cc1ccc(C)c(Oc2coc3cc(OC(=O)c4cccs4)ccc3c2=O)c1 | 21.6 | -9.0 | -1.1 | -8.8 | -2.6 | -2.5 | nt
O=C(O)c1[nH]c2ccccc2c1-c1ccccc1 | -6.3 | -8.7 | 3.7 | 1.0 | -3.4 | 104.5* | 4.1
O=C(NN1CCOCC1)c1ccc(S(=O)(=O)N2CCCCC2)cc1 | 5.4 | -7.8 | 3.6 | -1.3 | 1.6 | -1.8 | nt
Cc1cc2cc(CN3C(=O)c4ccccc4C3=O)ccc2n1C | 3.2 | -10.5 | 2.7 | -0.6 | -0.5 | 15.6* | 7.1
COc1ccc(OC)c(C2NC(=O)c3sc(=S)n(-c4ccccc4)c3N2)c1 (stereo not given) | 3.9 | 9.8 | 5.1 | 2.3 | -3.5 | 22.2* | 35.2*
O=C(O)c1ccc2c(c1Nc1ccccc1)C(=O)c1ccccc1C2=O | -1.8 | 4.6 | 8.8 | 11.0 | 1.0 | -4.4 | nt
Cc1cc(=O)oc2cc(NC(=O)c3cccc(S(C)(=O)=O)c3)ccc12 | -2.8 | -8.3 | 0.9 | -3.3 | -26.7 | 19.1* | 19.6*
O=C(CN1CCOCC1)Nc1nc2ccc(Cl)cc2s1 | -2.8 | -5.3 | 2.8 | 1.7 | -2.3 | -4.0 | nt
Cc1[nH][nH]c(=O)c1C(c1ccc(-c2ccc(F)cc2)o1)c1c(C)[nH][nH]c1=O | -8.1 | -3.4 | 51.7* | -0.7 | 2.4 | 48.0* | -19.5
Cc1cc(SC#N)cc(C)c1NC(=O)CCl | -4.9 | -7.5 | 65.7* | -0.5 | 3.6 | 25.3* | 3.2
CCN(c1ccccc1)S(=O)(=O)c1ccc(C(=O)NNC(=O)c2ccccc2F)cc1 | -4.8 | 4.9 | nt | nt | -4.6 | 15.6* | 2.0
CC(=O)c1ccc(OCc2cc(C(=O)N(C)Cc3nc4c(C)cccc4[nH]3)no2)cc1 | 10.7 | 3.5 | -0.2 | 6.2 | 2.1 | 1.3 | nt
